# The whole screen tested about 69,000 compounds, of which about 8,600 (12%) showed an effect of 50% or more. The full list was thinned out, with strong results kept by preference.
# Tested on: Plasmodium berghei
# Experiment: Screen against P. berghei liver stage (PbLuc), transformed with Luciferase, at 10uM
# Assay type: functional, HepG2
# Settings: tested at 10 uM
row,SMILES,INHIBITION
1,CCN1CC2(CC1=O)CN(C(=O)C(C)C)CCN(S(C)(=O)=O)C2 (stereo unspecified),46.7%
2,CN(C)c1ncccc1CNS(=O)(=O)c1cc(F)ccc1F,-27.8%
3,CN1CCN(C(=O)c2[nH]nnc2Nc2ccccc2F)CC1,5.18%
4,N#Cc1cn(C2CC2)c(=O)n(CC(O)c2ccc(F)cc2)c1=O (stereo unspecified),35.85%
5,O=C(C[S+]([O-])Cc1ccccc1F)N1CCc2sccc2C1 (stereo unspecified),-13.9%
6,Cn1cc(CN(Cc2cccc(-n3cccn3)c2)C2CC2)cn1,49%
7,C=C(C)CNC(C)c1ccc(S(C)(=O)=O)c(F)c1 (stereo unspecified),-13.1%
8,Cc1cc(C)nc(-n2nc(C)c3c2NC(=O)CSC3c2cnn(C)c2)n1 (stereo unspecified),88.8%
9,C=Cn1cc(CN2CCc3nc(-c4cccnc4)nc(O)c3C2)c(C)n1,1.5%
10,COc1ccccc1C1=NOC(CC2(C(=O)NCCO)CCOCC2)C1 (stereo unspecified),8.72%
11,COc1ccc(C)cc1C(=O)NC(CC(=O)O)c1cccs1 (stereo unspecified),52.3%
12,Cn1ccc(CN2CCC(CC(=O)NC3CCCC3)CC2)cc1=O,27.2%
13,Cc1ncoc1C(=O)N1CCOC(Cc2ccccc2)C1 (stereo unspecified),55%
14,CCn1ccc(NC(=O)CN2C(=O)CC(C)(C)c3ccccc32)n1,-34.9%
15,COCCOc1ccc(CNc2nc3ccccc3o2)cn1,-11.5%
16,CN(Cc1ccc([S+](C)[O-])cc1)c1cncc(Br)c1 (stereo unspecified),58.4%
17,CN(C)C(=O)c1cc2c(s1)CCN(C(=O)CCCN1CCCCC1)C2,71.5%
18,Cc1csc(C2(NCC(O)COC(C)C)CCCC2)n1 (stereo unspecified),9.41%
19,CC(=O)N(C)C1CCN(C(=O)NCCc2cc(F)ccc2F)CC1,-6.67%
20,Cc1ccc(CN(C(=O)NCC2CCS(=O)(=O)C2)C2CC2)o1 (stereo unspecified),-39.2%
21,CC(C)(C)n1ncc(NCC(O)c2ccccc2C(F)(F)F)c(Cl)c1=O (stereo unspecified),82.2%
22,c1ccc2c(N3CCCC3Cn3cccn3)ncnc2c1 (stereo unspecified),76.9%

row,SMILES,INHIBITION
1,O=C(N[C@@H]1CN(Cc2c[nH]nc2-c2ccccc2)C[C@H]1O)c1cc[nH]n1,-3.182%
2,CSc1cccc(CN(C)C(=O)CN2CCN(c3ncccn3)CC2)c1,10.6%
3,Cc1nc(N)ccc1CC1COc2ccccc2C1 (stereo unspecified),-27.9%
4,COCCc1noc(CN2CCCC2c2noc(C(C)C)n2)n1 (stereo unspecified),21.8%
5,COc1ccc(CN)c(OC(F)F)c1,48.9%
6,CC(C)c1cc(NCc2csc(C(C)C)n2)nc(N)n1,58%
7,O=C(c1ccco1)N1CCCC2(CN(Cc3ccc(F)cc3)CCO2)C1 (stereo unspecified),-1.83%
8,Cc1ccc(NC(=O)c2ccc(=O)n(CC(=O)NC3CCCC3)n2)cc1,16.2%
9,COc1ccc2cc(C3CN(C(=O)COC(C)C)CCO3)ccc2c1 (stereo unspecified),69.15%
10,CC(C(=O)N1CCN(c2ccc(F)cc2)CC1)n1cc(Br)cn1 (stereo unspecified),6.83%
11,Cc1nnc2n1CCN(CCOc1ccccc1C#N)C2,58.5%
12,COc1cccc(-c2noc(-c3ccc(NCCCO)nc3)n2)c1OC,43.9%
13,CC(C1CC1)N(C)Cc1nnc(-c2ccco2)o1 (stereo unspecified),21.5%
14,O=C(c1ccccc1)N1Cc2nccn2CC(Cn2ncccc2=O)C1 (stereo unspecified),11.5%
15,CCCOc1ccc(CNC2CCCc3c2cnn3CC)cc1OC (stereo unspecified),52%
16,CCn1nnnc1-c1cccc(NC(=O)CCOC(C)C)c1,4.01%
17,CCc1ccc(C2CCCN2C(=O)Cc2ccc(NC(C)=O)cc2)o1 (stereo unspecified),65.8%
18,Cc1ncc2c(n1)CN(Cc1nc(-c3ccsc3)oc1C)CC2,-4.92%
19,CCN1CCN(C(C)CNC(=O)Nc2nnc(C)s2)CC1 (stereo unspecified),34.6%
20,Cc1ccc(Nc2nccc(C3CCN(C(=O)CN)C3)n2)nc1 (stereo unspecified),58.1%
21,CN(Cc1nc2ccccc2o1)C1CCCN(c2cccnn2)C1 (stereo unspecified),28.8%
22,COc1ccc(CCN2C(=O)O[C@@H]3CN(C4CCSCC4)C[C@@H]32)cc1,47.6%

row,SMILES,INHIBITION
1,CC(C)c1nsc(N2CCOC3(CCCC3)C2)n1,-10.3%
2,Cc1cc(C(=O)N2CC[C@@H](O)[C@@H]2Cc2ccccc2)no1,2.58%
3,CCN(Cc1ccc(O)c(C(=O)O)c1)CC1CCOCC1,7.65%
4,CCn1ncc(CN2CCC(c3ncc(Cl)cc3S(C)(=O)=O)CC2)c1C,20.57%
5,O=C(c1ccncc1)N1CCCn2nnc(COCCO)c2C1,29.8%
6,CCOc1cncc(N2CCN(c3ccccc3O)CC2)n1,39.7%
7,CCN1CCC(NC(=O)CN2CCCC2Cn2cc(C)cn2)CC1 (stereo unspecified),11.2%
8,COCc1nc2cc(NCc3scnc3C)ccc2o1,70.5%
9,Cc1ncccc1-c1cc2cccnc2n1CCCNC(=O)C1CC1,25.8%
10,COCC(=O)N1CCc2nc(NC(C)C)nc(NC(C)C)c2CC1,48.4%
11,Cc1nn(C)cc1S(=O)(=O)N[C@@H]1CCC[C@@H](n2ccnc2)[C@@H]1O,7.19%
12,O=C(NCCCn1ccnc1)C1CCC(=O)N1Cc1cccs1 (stereo unspecified),13.9%
13,CCNc1cc2c(nn1)CCN(C(=O)C1CCc3ccccc31)C2 (stereo unspecified),11.2%
14,CC(C)COC(C)C(=O)NCc1ccccc1 (stereo unspecified),-10.1%
15,O=C(c1cncs1)N1CCc2[nH]nc(Nc3ccccc3)c2C1,20.49%
16,CC(C)C(C)N(C)Cc1nnc(-c2ccco2)o1 (stereo unspecified),66.9%
17,CN1CC(=O)N(c2cccc(F)c2)CC12CCN(Cc1cnn(C)c1)C2 (stereo unspecified),18.2%
18,Cc1oc(-c2cc(F)cc(F)c2)nc1CN1C[C@@H](C)NC[C@@H]1C,-6.61%
19,Cc1nc2ncc3c(=O)n(C)ccc3n2n1,0.647%
20,CC(C)NC(=O)CC1CC2(CCN(S(C)(=O)=O)CC2)c2ccccc21 (stereo unspecified),18.5%
21,CNC(=O)[C@@H]1COC[C@H]2CN(C(=O)COc3ccccc3)C[C@H]21,63%
22,O=C(NC[C@H]1OC[C@@H](NC2COC2)[C@@H]1O)C1CCCC1,29%

row,SMILES,INHIBITION
1,CC[C@@H]1C[C@H](C(F)(F)F)n2nc(C3CCN(S(=O)(=O)CC)CC3)cc2N1,46%
2,CC(C)N(C)Cc1nnc2n1CCCN(c1ncccn1)C2,29.5%
3,COCC(=O)N1CCC2(CCC2NC(=O)c2ccn(C)c2)CC1 (stereo unspecified),41.6%
4,OCc1ccc(CN(CCCn2ccnc2)Cc2cccnc2)o1,56%
5,COc1ncc(C(=O)N(Cc2cnn(C)c2)C(C)C)cn1,22%
6,Cc1nc(=O)c2ccccc2n1C1=CCN(CC(=O)NC(C)C)CC1,23.9%
7,O=C(NCc1nnc2n1CCCCC2)N(Cc1ccncc1)C1CC1,26.5%
8,CC1=N[C@@]2(CC[C@@H]3CN(S(=O)(=O)N(C)C)C[C@@H]32)C(=O)N1CC(C)C,7.96%
9,CC(C)c1nc(C2CCCN(C(=O)c3cccc4c3OCO4)C2)no1 (stereo unspecified),42%
10,Cc1nc(CN2CCC3(CC2)C(=O)N(C)CCN3C)cs1,31.5%
11,CN(C)CCN1CC2(CCCN(c3ncc(Cl)cc3F)C2)CCC1=O (stereo unspecified),37.7%
12,CCC(CO)N(Cc1cccc(-n2cccn2)c1)Cc1ccccn1 (stereo unspecified),25.5%
13,Cc1noc([C@H]2CC[C@@H]3[C@@H](CCN3S(C)(=O)=O)O2)n1,7.12%
14,CCN(Cc1ccc2c(c1)OCO2)c1ncc(S(N)(=O)=O)s1,27.5%
15,CC(C)CN1CC[C@H]2OCC[C@@H](C(=O)N3CCCO3)[C@@H]2C1,47.9%
16,CN(C)c1ccc(C(=O)N2CCCc3cc(OC(F)(F)F)ccc32)cn1,26.7%
17,NC1CCN(C(=O)c2cnc(Cc3c(Cl)cccc3Cl)nc2O)C1 (stereo unspecified),51.3%
18,CNc1cc(C2CN(Cc3csc(C)n3)CCO2)nc(C)n1 (stereo unspecified),41.2%
19,C1CC(N2Cc3nnn(CC4CC4)c3C(COCC3CC3)C2)C1 (stereo unspecified),67.3%
20,COc1cc(CNC(=O)Nc2nnc(C(C)C)s2)ccn1,-69.3%
21,COc1ccc(CC(=O)NC2(C#N)CCOCC2)c(Cl)c1,-8.4%
22,O=C(NCCc1noc(C2CCCO2)n1)c1cn2ccsc2n1 (stereo unspecified),39.9%

row,SMILES,INHIBITION
1,CSc1nccn1-c1ccc(C(=O)NCC2CC2)cc1,36.1%
2,CN1CCN(C(=O)c2ncn3c2CNS(=O)(=O)c2ccccc2-3)CC1,15.3%
3,CNc1ncccc1C(=O)N1CCN(Cc2ccc(C)cc2)C(=O)C1C (stereo unspecified),-11.5%
4,CN1C(=O)CC(c2cnn(C)c2)C12CCN(C(=O)c1cscn1)CC2 (stereo unspecified),61.4%
5,Cc1occc(=O)c1OCC(=O)N1CCN(c2cccc(Cl)c2)CC1,-5.77%
6,COc1ncccc1CNC(=O)NC1CCCOc2ccccc21 (stereo unspecified),10%
7,CC(=O)NCc1ccc(-c2ccccc2C(=O)O)cn1,-24.5%
8,Cc1cc(C(F)(F)F)c2c(C3CCCN(C(=O)C4CC4)C3)noc2n1 (stereo unspecified),26.8%
9,Cc1cc2nc(C(C)C)cc(N(C)CC3CCCN3C)n2n1 (stereo unspecified),33%
10,COc1ccc(CN(C)[C@@H]2CN(C(=O)c3cccs3)C[C@H]2O)cc1,24.5%
11,CCc1nnc2n1CCN(C(=O)c1ccccc1OCC1CC1)C2,7.21%
12,O=C([C@@H]1CC[C@@H]2[C@@H](CCN2c2ccncn2)O1)N1CCCCO1,5.68%
13,CC(C)(C)Cc1noc2ncc(C(=O)N3CCC3)cc12,29%
14,Cc1nn(C)c(C)c1-c1cnc(C2CCCN(C)C2)cn1 (stereo unspecified),-28.6%
15,COc1ccccc1CN1CCC(O)(Cn2ccc3ncccc32)CC1,14.7%
16,CN(C)c1nc2c(c(N(C)C)n1)CCN(C(=O)CN1CCC(O)CC1)C2,56.1%
17,O=C(N1CCCC1)N1CCC(Nc2ccncn2)CC1,34.1%
18,Fc1ccc(CN2CCC3(CCCN(c4nncs4)C3)C2)cc1 (stereo unspecified),-11.6%

# — ChEMBL document CHEMBL4513216, “Probing the Open Global Health Chemical Diversity Library for Multistage-Active Starting Points for Next-Generation Antimalarials” (ACS Infect Dis, 2020)
